The panel holds about 83,000 compounds, 20% with a hit somewhere; the sample as a whole holds those more often.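 Single-dose data. Exposure time 48 hours. Values below 10 considered active.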 Active and inactive are the calls of the source.
Legend:
Experiment in all cases: NCI-60 one-dose screen, 48 h (100 = growth as untreated, 0 = no growth, -100 = all killed)
SK-MEL-2 melanoma = conditions: 10 µM unless noted
EKVX NSCLC = conditions: 10 µM unless noted
SN12C renal = conditions: 10 µM unless noted
UO-31 renal = conditions: 10 µM unless noted
TK-10 renal = conditions: 10 µM unless noted
ACHN renal = conditions: 10 µM unless noted
CAKI-1 renal = conditions: 10 µM unless noted
A498 renal = conditions: 10 µM unless noted
CCRF-CEM leukemia = conditions: 10 µM unless noted
MOLT-4 leukemia = conditions: 10 µM unless noted
SR leukemia = conditions: 10 µM unless noted
RPMI-8226 leukemia = conditions: 10 µM
OVCAR-8 ovarian = conditions: 10 µM unless noted
OVCAR-5 ovarian = conditions: 10 µM unless noted
OVCAR-4 ovarian = conditions: 10 µM unless noted
SK-OV-3 ovarian = conditions: 10 µM
IGROV1 ovarian = conditions: 10 µM unless noted
OVCAR-3 ovarian = conditions: 10 µM unless noted
HS 578T breast = conditions: 10 µM unless noted
NCI/ADR-RES ovarian = conditions: 10 µM unless noted

Measured: growth

CC1SC(c2ccc(Cl)cc2)N(CCc2cccs2)C1=O (configuration not stated)
inactive: CCRF-CEM leukemia 10.1%
active: SK-MEL-2 melanoma -72.8% | EKVX NSCLC -12.5% | SN12C renal -75.6% | UO-31 renal 1.81% | TK-10 renal -16.5% | ACHN renal -6.58% | CAKI-1 renal -33.6% | A498 renal -13.7% | MOLT-4 leukemia -4.19% | SR leukemia -1.75% | RPMI-8226 leukemia -10.3% | OVCAR-8 ovarian 4.04% | OVCAR-5 ovarian 8.29% | OVCAR-4 ovarian 8.71% | SK-OV-3 ovarian 5.5% | IGROV1 ovarian 4.04% | OVCAR-3 ovarian -30.3% | HS 578T breast -16% | NCI/ADR-RES ovarian -11%

O=C1C=CC(=O)N1CCCCCCCCCCN1C(=O)C=CC1=O
inactive: SK-MEL-2 melanoma 96% | EKVX NSCLC 97.8% | SN12C renal 94.8% | UO-31 renal 48.2% | TK-10 renal 106% | ACHN renal 80.3% | CAKI-1 renal 15.2% | A498 renal 147% | CCRF-CEM leukemia 16.5% | MOLT-4 leukemia 18.3% | SR leukemia 29.1% | RPMI-8226 leukemia 52.9% | OVCAR-8 ovarian 78.2% | OVCAR-5 ovarian 103% | OVCAR-4 ovarian 102% | SK-OV-3 ovarian 126% | IGROV1 ovarian 69.5% | OVCAR-3 ovarian 38.2% | HS 578T breast 67.4% | NCI/ADR-RES ovarian 73.1%

O=C1c2ccccc2C(=O)c2c(Nc3ccc(CCO)cc3)ccc(O)c21
inactive: SK-MEL-2 melanoma 103% | EKVX NSCLC 45% | SN12C renal 85.5% | UO-31 renal 47.4% | TK-10 renal 100% | ACHN renal 64.4% | A498 renal 51.5% | CCRF-CEM leukemia 39.8% | MOLT-4 leukemia 35.9% | RPMI-8226 leukemia 46.5% | OVCAR-8 ovarian 74.1% | OVCAR-5 ovarian 105% | OVCAR-4 ovarian 72.5% | SK-OV-3 ovarian 73.5% | IGROV1 ovarian 45.4% | OVCAR-3 ovarian 122% | NCI/ADR-RES ovarian 82%
active: CAKI-1 renal -4.04% | SR leukemia -5.4% | HS 578T breast -21.7%

CCN1C(=O)C2(Nc3ccccc3S2)c2cc(C)ccc21 (configuration not stated)
active: CCRF-CEM leukemia 9.42%
inactive: SK-MEL-2 melanoma 111% | EKVX NSCLC 103% | SN12C renal 97.7% | UO-31 renal 79.3% | TK-10 renal 107% | ACHN renal 94.2% | CAKI-1 renal 99% | A498 renal 138% | MOLT-4 leukemia 100% | SR leukemia 111% | RPMI-8226 leukemia 92.9% | OVCAR-8 ovarian 97.8% | OVCAR-5 ovarian 91.8% | OVCAR-4 ovarian 95.9% | SK-OV-3 ovarian 100% | IGROV1 ovarian 98.2% | OVCAR-3 ovarian 108% | HS 578T breast 116% | NCI/ADR-RES ovarian 101%

CC1(C)CC(=O)C2=C(C1)Nc1cc3c(cc1C2c1ccc(F)cc1)OCO3 (configuration not stated)
inactive: SK-MEL-2 melanoma 91.3% | EKVX NSCLC 92.3% | SN12C renal 106% | UO-31 renal 74% | TK-10 renal 99.4% | ACHN renal 98.6% | CAKI-1 renal 96.4% | A498 renal 82% | CCRF-CEM leukemia 86.4% | MOLT-4 leukemia 83.1% | SR leukemia 90.4% | RPMI-8226 leukemia 92.1% | OVCAR-8 ovarian 97% | OVCAR-5 ovarian 107% | OVCAR-4 ovarian 93.9% | SK-OV-3 ovarian 97.6% | IGROV1 ovarian 100% | OVCAR-3 ovarian 103% | HS 578T breast 88.3% | NCI/ADR-RES ovarian 90.7%

Cc1cc[n+](CCc2ccccc2)cc1
inactive: SK-MEL-2 melanoma 107% | EKVX NSCLC 80.6%

COc1cc(C2C3=C(COC3=O)N(CCO)c3cc4c(cc32)OCO4)cc(OC)c1O (configuration not stated)
inactive: SK-MEL-2 melanoma 25% | EKVX NSCLC 57.2% | SN12C renal 52.7% | UO-31 renal 57.9% | TK-10 renal 61.8% | ACHN renal 37.9% | CAKI-1 renal 60.4% | CCRF-CEM leukemia 28.6% | MOLT-4 leukemia 47.6% | SR leukemia 21.5% | RPMI-8226 leukemia 21.8% | OVCAR-8 ovarian 42.8% | OVCAR-5 ovarian 72% | OVCAR-4 ovarian 48.3% | SK-OV-3 ovarian 31.8% | IGROV1 ovarian 36% | NCI/ADR-RES ovarian 73.3%
active: A498 renal -2.62% | OVCAR-3 ovarian -25.9% | HS 578T breast 3.31%

Cc1nc(-c2ccccc2)cc2c(O)c(C(=O)N/N=C/Cc3ccccc3)[nH]c(=O)c12
inactive: SK-MEL-2 melanoma 102% | EKVX NSCLC 103% | SN12C renal 104% | UO-31 renal 95.1% | TK-10 renal 109% | ACHN renal 104% | CAKI-1 renal 111% | A498 renal 94.5% | CCRF-CEM leukemia 92.4% | MOLT-4 leukemia 90.5% | SR leukemia 46.1% | RPMI-8226 leukemia 103% | OVCAR-8 ovarian 103% | OVCAR-5 ovarian 101% | OVCAR-4 ovarian 110% | SK-OV-3 ovarian 108% | IGROV1 ovarian 113% | OVCAR-3 ovarian 116% | HS 578T breast 112% | NCI/ADR-RES ovarian 109%

N#CC1=C(N)Oc2cc(N)ccc2C1c1ccc(F)cc1 (configuration not stated)
inactive: SK-MEL-2 melanoma 79.8% | EKVX NSCLC 97.1% | SN12C renal 90.4% | UO-31 renal 79.5% | TK-10 renal 84.8% | ACHN renal 99.4% | CAKI-1 renal 62.6% | A498 renal 64.8% | CCRF-CEM leukemia 66.6% | MOLT-4 leukemia 70.8% | SR leukemia 20.5% | RPMI-8226 leukemia 81.6% | OVCAR-8 ovarian 98.6% | OVCAR-5 ovarian 97.2% | OVCAR-4 ovarian 94.1% | SK-OV-3 ovarian 85.2% | IGROV1 ovarian 69.4% | OVCAR-3 ovarian 96.8% | HS 578T breast 81.4% | NCI/ADR-RES ovarian 44.9%

Reference: PubChem BioAssay (NCI)
